From PubChem BioAssay AID504637 (National Center for Advancing Translational Sciences (NCATS), 2011)
Out of some 1,100 compounds screened, about 430 (39%) were called active. Inconclusive results (about 44%) are left out. So high a share suggests a set chosen from earlier hits. The entries come from a sample that favours actives as a whole. Unmarked numbers belong to inactive results. Calls follow the shape of the dose curve; as a rule, active = well fitted inhibition curve with a large enough effect; inconclusive = small, poorly fitted or top-dose-only effect, or effect the other way; inactive = flat fitted curve, though single readings scatter.

Biological target: ATP-dependent 6-phosphofructokinase (Trypanosoma brucei brucei) (UniProt O15648)
Sequence (O15648 whole entry, looked up): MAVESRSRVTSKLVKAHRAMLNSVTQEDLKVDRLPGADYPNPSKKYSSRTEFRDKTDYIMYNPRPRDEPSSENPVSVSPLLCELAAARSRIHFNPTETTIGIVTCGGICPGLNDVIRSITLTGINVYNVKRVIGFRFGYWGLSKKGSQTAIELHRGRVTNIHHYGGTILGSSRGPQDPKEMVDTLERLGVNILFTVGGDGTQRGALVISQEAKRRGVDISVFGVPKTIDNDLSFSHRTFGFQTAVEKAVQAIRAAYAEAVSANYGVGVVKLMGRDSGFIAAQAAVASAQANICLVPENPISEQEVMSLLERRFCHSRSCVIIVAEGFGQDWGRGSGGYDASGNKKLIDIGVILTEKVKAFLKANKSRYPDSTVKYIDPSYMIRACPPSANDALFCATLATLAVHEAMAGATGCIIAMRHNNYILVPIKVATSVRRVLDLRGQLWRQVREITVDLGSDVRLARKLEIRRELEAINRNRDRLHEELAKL
Experiment: Inhibitors of T. brucei phosphofructokinase: Hit Validation; also: nearly all actives have a fitted effect of over 60% in size;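 as to activity change, negative = inhibition: plate controls were full PFK enzyme control for no effect and no enzyme control for full effect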
Details: purified T. brucei PFK, ADP-Glo luminescence, 45 min; series mostly up to 57.5 µM; activity change, negative = inhibition: at the top concentration
Text: NCGC Assay Overview: Various species of the protozoan family Trypanosomatidae are responsible for a range of serious human diseases in tropical and subtropical areas of the world. […] Many of the disorders caused by trypanosomatids are fatal if left untreated, but most currently used drugs are inefficient and toxic. […] Oxidative metabolism involving the mitochondrial tricarboxylic acid cycle and oxidative phosphorylation are repressed in these parasites, and recent RNA interference (RNAi) experiments have shown that even partial depletion of certain individual glycolytic enzymes can lead to the death of cultured parasites. One such glycolytic enzyme, phosphofructokinase (PFK), catalyzes the formation of fructose-1,6-bisphosphate (F1,6BP) and ADP from fructose-6-phosphate (F6P) and ATP, and in many metabolic circumstances makes an important contribution to the control of flux through the glycolytic pathway. As a specific glycolytic target, PFK is particularly attractive as it catalyzes the first irreversible step in glycolysis, and structural and kinetic studies have shown very substantial and essential differences from corresponding host enzymes, allowing for the discovery of parasite-selective inhibitors. The goal of this screen is to find small-molecule inhibitors of T. brucei PFK using a biochemical assay that measures PFK activity as a function of ADP production. A luminescence-based assay for T. brucei PFK activity has been developed which uses luciferase to detect production of ADP. Traditional luciferase-based nucleotide detection reagents rely on ATP production as a direct substrate for the luciferase reaction; however, PFK catalyzes the transfer of a phosphate from ATP to F6P, resulting in the net depletion of ATP. To directly measure the ADP product of the PFK reaction, we used the ADP-Glo detection kit (Promega), which utilizes two separate reactions to 1) deplete all remaining uncatalyzed ATP and 2) convert all remaining ADP to ATP, which is then detected through a traditional luciferase-coupled reaction. Compounds were screened as a concentration-titration series that ranged from 57uM to 0.7nM. 1. Verlinde, C.L., et al., Glycolysis as a target for the design of new anti-trypanosome drugs. Drug Resist Updat, 2001. 4(1): p. 50-65. 2. Albert, M.A., et al., Experimental and in silico analyses of glycolytic flux control in bloodstream form Trypanosoma brucei. J Biol Chem, 2005. 280(31): p. 28306-15. 3. […] J Mol Biol, 2009. 385(5): p. 1519-33. NIH Molecular Libraries Probe Production Network [MLPCN] NIH Chemical Genomics Center [NCGC] Grant: 1 R03 MH092153-01 PI Name: Malcolm Walkinshaw, University of Edinburgh
NCGC Assay Protocol Summary: Substrate buffer was dispensed into white, solid 1536-well plates at 3uL/well in 0.1M triethanolamine (TEA) buffer, pH 8.0, containing final concentrations of 5 mM MgCl2, 0.01% Tween20, 0.5 mM fructose-6-phosphate (F6P) and 0.1mM ATP. Then, 23 nL of compounds or DMSO were delivered to each well using a pin tool. One uL T. brucei PFK (0.1M TEA, 0.01% Tween20, 0.1% bovine serum albumin (BSA) and 1.25nM PFK, final concentrations) was then dispensed, and plates were incubated at room temperature for 45 min. The luminescent detection reagent, ADP-Glo (Promega), was then added in two steps: the first reagent, ADP-Glo (which converts remaining uncatalyzed ATP), was added at 2.5uL/well and incubated for ten minutes at room temperature, and the second component, Kinase Detection reagent (which converts ADP to ATP as a substrate for luciferase-based luminescence), was added immediately after at 5uL/well, followed by one final ten minute room temperature incubation. The plates were measured on a ViewLux plate reader for luminescent signal using a clear filter with a one second exposure. The %Activity was determined from the corrected luminescence values. […]
Potency is read from the fitted curve at half-maximal effect.

Structure (SMILES)	Potency	activity change, negative = inhibition [%]
O=[N+]([O-])c1c(NCCO)cc(Sc2nc3ccccc3s2)c2nonc12	1.51 µM (active)	–
Cc1nn(Cc2ccc(Cl)c(Cl)c2)c(C)c1NC(=O)c1cc(C2CC2)on1	12 µM (active)	–
O=C(NCc1ccc(Cl)c(Cl)c1)c1cccnc1	26.9 µM (active)	–
C=CC1=C(C(=O)O)N2C(=O)[C@@H](NC(=O)/C(=N\OCC(=O)O)c3csc(N)n3)[C@H]2SC1	4.26 µM (active)	–
O=C(COC(=O)CCC(=O)c1cccs1)NCc1ccco1	–	-18.7
O=C(Cc1ccc(Cl)c(Cl)c1)Nc1ccc(SC(F)F)cc1	23.9 µM (active)	–
O=C(CSc1nc(O)c(Cc2ccccc2)c(=O)[nH]1)Nc1nc2c(s1)CCCC2	16.9 µM (active)	–
OCCN1CCN(C(=S)c2ccc(-c3ccccc3)cc2)CC1	26.9 µM (active)	–
COc1ccc(N/C=C(\C2OC(=O)c3ccccc32)[N+](=O)[O-])cc1 (configuration not stated)	–	-3.4
C=C(C)C(=O)Nc1cccc(C2=NOC3(C2)C[C@H](C(N)=O)N(C(=O)C(c2ccccc2)c2ccccc2)C3)c1 (some centres not stated)	1.9 µM (active)	–
COC(=O)CC(=O)N1CCN(c2ccc(Cl)c(Cl)c2)CC1	26.9 µM (active)	–
O=C(Cc1ccc([N+](=O)[O-])cc1)N/N=C/c1ccco1	23.9 µM (active)	–
Cc1nc(N)nc(SCc2ccc([N+](=O)[O-])cc2)c1N	19 µM (active)	–
FC(F)(F)C1CCCN(c2nsc3ccccc23)C1 (configuration not stated)	4.26 µM (active)	–
CCn1nc(C(=O)NNS(=O)(=O)c2cc(/C=C/C(=O)O)cc(OC)c2OC)c2ccccc2c1=O	–	-8.81
C=C1c2c(Cl)ccc(O)c2C(O)=C2C(=O)[C@]3(O)C(O)=C(C(N)=O)C(=O)[C@@H](N(C)C)[C@@H]3[C@@H](O)C12 (some centres not stated)	–	-15.8

Structure (SMILES)	Potency	activity change, negative = inhibition [%]
CC(C)(C)c1nnc(NC(=O)C2c3ccccc3Oc3ccccc32)s1	26.9 µM (active)	–
Cn1sc(=O)c2cc(S(=O)(=O)NC3CC3)ccc21	21.3 µM (active)	–
Cc1ccccc1CN1C[C@@H]2C[C@@H](c3cn(C)nc3-c3ccccc3)N3CCC[C@@]23C1=O	–	-23.6
Cn1nnnc1NCc1ccc(Cl)c(Cl)c1	23.9 µM (active)	–
O=c1[nH]c2ccccc2n2c(-c3ccccc3)nnc12	13.5 µM (active)	–
O=c1[nH]c(=S)[nH]c2[nH]c(=S)[nH]c12	1.9 µM (active)	–
Cc1ccc(NC(=O)c2cc(-c3ccc(C)o3)nc3ccccc23)nc1	12 µM (active)	–
O=C1CSC(=S)N1/N=C/c1ccc(O)c([N+](=O)[O-])c1	–	-1.08
O=[N+]([O-])/C=C/c1ccc2c(ccn2Cc2ccccc2)c1	23.9 µM (active)	–
N#Cc1cccc(CSc2ncnc(N)n2)c1	26.9 µM (active)	–
O=C1CSC(=S)N1c1ccc(Cl)c(Cl)c1	–	-15.2
O=c1ccnc(Nc2ccc(Cl)cc2)[nH]1	30.1 µM (active)	–
Cc1ccc(CC(=O)Nc2ccc(S(=O)(=O)N3CCOCC3)cc2)cc1C	–	-29.8
Cc1c(C)c2ccc(OCC(=O)N3CCN(c4cccc(Cl)c4)CC3)cc2oc1=O	8.49 µM (active)	–
Cc1cccc(-n2c(N)c(C(=O)N3CCN(C)CC3)sc2=S)c1	13.5 µM (active)	–
Cc1ccc(-c2nn(-c3ccccc3)cc2/C=C2\SC(=S)N(CCCCCC(=O)O)C2=O)o1	30.1 µM (active)	–
